Assay results published in publication PMC7819943, “Rice protein-binding microarrays: a tool to detect cis-acting elements near promoter regions in rice”.
Over roughly 68,000 sequences, “fluorescence intensity (a.u.)” has its median near 9,100; the highest 2% begin near 16,000. Shown is part of a subset that was picked to be rich in the highest values.

What follows are sequences tested against OsWRKY34 (Oryza sativa, UniProt Q0JBA9 1-250) (assay: protein-binding microarray (RPBM); PBS, 2% BSA, 51.3 ng/ul salmon testes DNA, 50 uM zinc acetate, 200 nM TF, 25 C, 1 h; high values mean tight binding). Details: protein: recombinant; tags: N-terminal polyhistidine and DsRed monomer fusion (pET32a); label: CyDye5-dUTP incorporated in the synthesized complementary strand; 3' TTTTT single-stranded linker to array surface; dsDNA, one strand shown.
How it was run: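 For the binding signal, per-feature fluorescence intensity was read in arbitrary units on an Axon 4000B scanner. Before scanning, a 2% BSA-blocked custom Agilent array made double-stranded with Cy5-dUTP was washed after 1 h at 25 °C with 200 nM protein and 50 µM zinc acetate. The proteins were Ni–NTA-purified transcription factors with N-terminal polyhistidine and DsRed fusions, expressed in E. coli BL21-CodonPlus.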

OsWRKY34, sequence (Q0JBA9 entry or part of it): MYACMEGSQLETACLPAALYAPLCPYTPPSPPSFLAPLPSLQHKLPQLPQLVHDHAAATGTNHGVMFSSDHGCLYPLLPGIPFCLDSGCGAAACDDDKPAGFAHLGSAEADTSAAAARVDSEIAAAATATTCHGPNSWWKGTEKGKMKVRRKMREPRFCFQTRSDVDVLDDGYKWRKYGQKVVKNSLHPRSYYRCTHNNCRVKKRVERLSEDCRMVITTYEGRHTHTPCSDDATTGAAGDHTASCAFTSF

Sequence | binding signal
TTAAAACTGAAATTATCGTATGTGCCTTGTCGCCGTGATTCGGAGTCACCTAGTGCAG | 8090 fluorescence intensity (a.u.)
GTGCTACTCCATATACGTATGGCTGGTTTGGTTGGTTGAGCGGAGTCACCTAGTGCAG | 21400 fluorescence intensity (a.u.)
TCTGTATATAAGGCCTGATTTAGTTCCCAAATTTTTTTTCCGGAGTCACCTAGTGCAG | 8100 fluorescence intensity (a.u.)
CTCCCTCTGTTTCAAAATATTTGACACTGTTGACTTTTTACGGAGTCACCTAGTGCAG | 11000 fluorescence intensity (a.u.)
TCCTACACCACCCCGTTCTCGCGCCCATCGATCCAACCGACGGAGTCACCTAGTGCAG | 8920 fluorescence intensity (a.u.)
AAAAACGTCTCAATTGTAAGCTCACTATCTAACAATTTTCCGGAGTCACCTAGTGCAG | 11200 fluorescence intensity (a.u.)
ATATGTTTAAAAAAGTCAACGGCGTCAAACATTTAGGGATCGGAGTCACCTAGTGCAG | 18600 fluorescence intensity (a.u.)
GCCTTTTCTTGACTCGGTGGTGGGAGGGGAATTTTCGTGACGGAGTCACCTAGTGCAG | 27000 fluorescence intensity (a.u.)
CATTGACTTTTTCTCACATATTTGTCCATTCGTCTTATTACGGAGTCACCTAGTGCAG | 16100 fluorescence intensity (a.u.)
TATTATTATGATGGGTTTGTATATTAAAATTGTCAGTTTGCGGAGTCACCTAGTGCAG | 8110 fluorescence intensity (a.u.)
GGAGGAGGTGGAGGCGCTGCTGGTGGTGGAGGCCGTGGTGCGGAGTCACCTAGTGCAG | 8020 fluorescence intensity (a.u.)
GTATGTGCCACGTCATCCAAAACCGGCCACAATACTGTCGCGGAGTCACCTAGTGCAG | 8130 fluorescence intensity (a.u.)
CGCTCATCTATTTCTTTGTAGTACAACGCAGGCGCTCACACGGAGTCACCTAGTGCAG | 8090 fluorescence intensity (a.u.)
GACACTGCCACCTCACTCTCCACTCCACTATATATACCCTCGGAGTCACCTAGTGCAG | 12100 fluorescence intensity (a.u.)
TCATTCCTATGTTTTTTCTGTGTTTTGCAATTCTCTGTTTCGGAGTCACCTAGTGCAG | 14900 fluorescence intensity (a.u.)
CGACTGCAGCTGATCCGGATTCAACACGGACATAGTACACCGGAGTCACCTAGTGCAG | 8550 fluorescence intensity (a.u.)
GCTTCCGCCGCCGCGTCTTCTCGCCCTCGACTCCGCTCTCCGGAGTCACCTAGTGCAG | 14700 fluorescence intensity (a.u.)
CGACTCCGACCTCTGCTCTCTTCCTTTTACACCCCATATCCGGAGTCACCTAGTGCAG | 11100 fluorescence intensity (a.u.)
TGTGCCAGTTGTTAGTCATGATCTTCCTGATGTGTCATCCCGGAGTCACCTAGTGCAG | 8080 fluorescence intensity (a.u.)
CTGCACTGTTTGCCTCAGTTGGGTTGGTTTGGTTTGGTTGCGGAGTCACCTAGTGCAG | 48200 fluorescence intensity (a.u.)
TTTTTCTCCCCAGATTGCTGTGCACGGATTTGCCGTAAGACGGAGTCACCTAGTGCAG | 8360 fluorescence intensity (a.u.)

Sequence | binding signal
CCATATTTTAATGTATGACGCCATTGACTTTTTGTCCAACCGGAGTCACCTAGTGCAG | 14500 fluorescence intensity (a.u.)
TTGCATTTGAAGACATGTAGTGTGTAGGGTGGGTTCTATTCGGAGTCACCTAGTGCAG | 13500 fluorescence intensity (a.u.)
GGTGGTCGGGGCTCTGACGCGGCGGGGCGGCGGAGGTGGTCGGAGTCACCTAGTGCAG | 10800 fluorescence intensity (a.u.)
TCCCTTCCCTGTTCCTGGCGACGTGTCACCTTCTTATTCGCGGAGTCACCTAGTGCAG | 8050 fluorescence intensity (a.u.)
TTGATTTTTTGTTGCAAAAGAATATTTTAATTCACTGCAACGGAGTCACCTAGTGCAG | 24300 fluorescence intensity (a.u.)
TGTTGGTGGTGAGGTGTGAGGTGAGGTGGGGTGGTGTGGCCGGAGTCACCTAGTGCAG | 10100 fluorescence intensity (a.u.)
ACCGCACAGAGAGGGAGGAGGCGGGGAGGACGGTGAGGGGCGGAGTCACCTAGTGCAG | 10500 fluorescence intensity (a.u.)
ACAAACCCGACCTTGAACTCGAAACAGGCGCACATCCCACCGGAGTCACCTAGTGCAG | 8560 fluorescence intensity (a.u.)
ACCTAGTACGTATACACCTCAATCCATTATAAATAGCAACCGGAGTCACCTAGTGCAG | 8280 fluorescence intensity (a.u.)
CCCACCTCGCCTTTCGATTGCGCGATCACCCACCTTTATACGGAGTCACCTAGTGCAG | 10000 fluorescence intensity (a.u.)
TTGTTGGCAAGTTTCTTCCCTTGTCTCTCTCTTGTGAGACCGGAGTCACCTAGTGCAG | 8700 fluorescence intensity (a.u.)
CGCCTCCGCCTCCGTCGACTCCGCGCCTCCGCCGCCACCCCGGAGTCACCTAGTGCAG | 15100 fluorescence intensity (a.u.)
GACCCACCACCACCACCACGCCGCGAGCACGCGAGCGAACCGGAGTCACCTAGTGCAG | 8880 fluorescence intensity (a.u.)
CAGAGTGCAAGCCAATCATCGCCACCACGCTACGCTACACCGGAGTCACCTAGTGCAG | 8130 fluorescence intensity (a.u.)
AGTTAATCCTTGTTAAACTTTGGTTTCAAAACAATTTCCCCGGAGTCACCTAGTGCAG | 65500 fluorescence intensity (a.u.)
GTCAAGAATGTGCTAAAAAGTCAACGGTGTCAAACAGTTTCGGAGTCACCTAGTGCAG | 10600 fluorescence intensity (a.u.)
AATATTTTTTTTTACTGTTTTCACTTTGACCATTAATATTCGGAGTCACCTAGTGCAG | 9790 fluorescence intensity (a.u.)
CTACTACTCTTTTCTCAGAGCTAGTGAGGGGCGGGCGGGCCGGAGTCACCTAGTGCAG | 17500 fluorescence intensity (a.u.)
CACCGTGTCGCTCTCTCTCGTCGTCTCCGCCTCCGGCTTCCGGAGTCACCTAGTGCAG | 19600 fluorescence intensity (a.u.)
GTTTTGAAAGGTATTGTTGGGTAGTAATAGGCTTCATCTTCGGAGTCACCTAGTGCAG | 10200 fluorescence intensity (a.u.)
TTCTTGTTTTCGTGGATCATCATCAACCTCAATAGAAACGCGGAGTCACCTAGTGCAG | 8410 fluorescence intensity (a.u.)
